High-throughput results (PubChem BioAssay)
Only some compounds are listed: those with a hit (about 4.1% of all), similar ones and a draw of the others.
DAX1 inh-1: DAX1 (NR0B1) inhibitors, primary screen, cell-based, HEK293, Gal4-DAX1, luciferase luminescence; HEK293 Gal4-DAX1 luciferase reporter; inhibition, % at 6.75 µM; hit rate 0.99% among 340,000;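 active = inhibition above the mean over all tested compounds plus 3 SD, cut at about 4.2% in these data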;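 note: 0% = DAX1-transfected cells with DMSO and 100% = empty-vector control cells with DMSO; inhibition shows as a rise in luminescence from relieved DAX1 repression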
DAX1 inh-2: DAX1 (NR0B1) inhibitors on StAR promoter, primary screen, cell-based, luminescence, SF-1 (NR5A1), full-length DAX-1 | inhibition, % at 6.8 µM | HEK293T StAR-luciferase reporter, SF-1/DAX-1 repression relief | hit rate 1.1% among 370,000 | AID 652010, 2013;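 active = inhibition above the mean over all tested compounds plus 3 SD, cut at about 3.6% in these data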;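 note: 0% = DAX-1 cells with DMSO and 100% = cells lacking DAX-1 with DMSO; higher inhibition means more luminescence from relief of DAX-1 repression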
hcDAF12 agonist: H. contortus DAF-12 nuclear receptor activators, primary screen, cell-based, luminescence, HEK293, lit1-tk-luc reporter. hit rate 1.4% among 370,000. HEK293 hcDAF-12 lit1-tk-luc reporter; 0% DMSO, 100% Δ7-dafachronic acid. activation, % at 6.8 µM;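 active = activation above the mean of all tested compounds plus 3 SD, cut at about 5.5% in these data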;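 note: 100% = response to 3 µM Δ7-dafachronic acid high control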
ssDAF12 agonist: S. stercoralis DAF-12 nuclear receptor activators, primary screen, cell-based, luminescence, HEK293, GRIP1 co-expression, lit1-tk-luc | HEK293 ssDAF-12/GRIP1 lit1-tk-luc reporter; % of 3 µM dafachronic acid response | activation, % at 6.8 µM | hit rate 1% among 370,000;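 active = activation above the mean over all tested compounds plus 3 SD, cut at about 0.9% in these data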;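 note: 0% = DMSO-only wells and 100% = 3 µM delta7-dafachronic acid wells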
hgDAF12 agonist: H. glycines DAF-12 receptor agonists, primary screen, cell-based, luminescence, HEK293, GAL4 fusion, UAS-luciferase. HEK293 GAL4-hgDAF12 UAS-luciferase reporter, agonist luminescence; normalized to butyrate control. activation, % at 6.8 µM. Nuclear hormone receptor DAF-12 (Heterodera glycines), GAL4 fusion. hit rate 1.8% among 370,000. AID 687014, 2013;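 active = activation above a cutoff set at the mean of all screened compounds plus 3 SD, cut at about 10% in these data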;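 note: 0% = DMSO wells and 100% = sodium butyrate wells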
DAX1 inh confirm: DAX1 (NR0B1) inhibitors relieving SF-1 repression, confirmation, cell-based, luminescence, HEK293T, full-length DAX-1, SF-1 activated StAR promoter. AID 652134, 2013. shares compounds with DAX1 inh-2. hit rate 87% among 2,400. inhibition, % at 6.8 µM. HEK293T StAR-promoter luciferase reporter, SF-1/DAX-1 repression;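 active = inhibition above the average of every tested compound plus 3 SD, cut at about 3.8% in these data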;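 note: 0% = DAX-1 cells with DMSO and 100% = no DAX-1 control cells with DMSO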
Target sequence (P51843 whole entry, looked up): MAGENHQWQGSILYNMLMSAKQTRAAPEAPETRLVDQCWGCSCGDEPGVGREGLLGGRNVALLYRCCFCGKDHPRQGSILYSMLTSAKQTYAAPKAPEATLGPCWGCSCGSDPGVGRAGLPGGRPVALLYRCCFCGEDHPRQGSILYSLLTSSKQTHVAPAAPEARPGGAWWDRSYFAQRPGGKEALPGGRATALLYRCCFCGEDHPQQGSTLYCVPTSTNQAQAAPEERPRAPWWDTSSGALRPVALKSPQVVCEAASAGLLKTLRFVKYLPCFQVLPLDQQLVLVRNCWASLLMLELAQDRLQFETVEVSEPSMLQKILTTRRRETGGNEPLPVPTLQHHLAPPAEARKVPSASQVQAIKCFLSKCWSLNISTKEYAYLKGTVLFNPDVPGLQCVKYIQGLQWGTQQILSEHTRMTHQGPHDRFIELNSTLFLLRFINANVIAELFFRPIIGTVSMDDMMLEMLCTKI
SF1 AF2mut Luc: StAR reporter signal changes without DAX1, counter-screen for DAX1 inhibitor project, cell-based, luminescence, AF-2 mutant SF-1, transactivation; shares compounds with DAX1 inh-2; HEK293 StAR-luciferase, SF-1 AF2 mutant; inhibition, % at 6.8 µM; hit rate 78% among 2,400; AID 652136, 2013;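 active = inhibition above the mean of all tested compounds plus 3 SD, cut at about 3% in these data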;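 note: 0% = DAX-1 transfected cells with DMSO and 100% = cells without DAX-1 with DMSO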
LXRb hcDAF ctr: LXR agonists, Gal4 luciferase reporter, confirmation, counter-screen for hcDAF-12 agonist project, cell-based, luminescence, HEK293, H. contortus campaign | HEK293 Gal4-LXR tk-luc reporter, 24 h; normalized: DMSO 0%, positive control 100% | AID 743027, 2013 | shares compounds with hcDAF12 agonist | activation, % at 6.8 µM | 3,400 tested, under 10 active;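 active = mean percent activation of the reporter above a cutoff set as the average over tested compounds plus their standard deviation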
hcDAF12 conf: H. contortus DAF-12 receptor agonists, confirmation, cell-based, luminescence, HEK293, lit1-tk-luc, triplicate. shares compounds with hcDAF12 agonist. HEK293 hcDAF-12 lit1-tk-luc reporter; % of Δ7-dafachronic acid response. activation, % at 6.8 µM. hit rate 61% among 3,400. AID 743032, 2013;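 active = mean activation across triplicate tests above the threshold derived from the earlier primary screen, cut at about 5.5% in these data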;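 note: 0% = DMSO only wells and 100% = 3 µM Δ7-dafachronic acid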
hgDAF12 ag: H. glycines DAF-12 receptor agonists, confirmation, cell-based, luminescence, HEK293, GAL4-LBD fusion; activation, % at 6.8 µM; HEK293 GAL4-hgDAF12 luciferase reporter, agonist mode; percent of butyrate response; shares compounds with hgDAF12 agonist; hit rate 80% among 3,300; AID 743050, 2013;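 active = mean activation over triplicate wells above the hit cutoff derived from the earlier primary screen, cut at about 11% in these data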;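 note: 0% = DMSO low control and 100% = 2 mM sodium butyrate high control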
LXR ag 2: LXR agonists, Gal4 luciferase reporter, confirmation, counter-screen for hgDAF-12 agonist project, cell-based, luminescence, HEK293, H. glycines campaign. shares compounds with hgDAF12 agonist. 24 h. 3,300 tested, under 10 active. activation, % at 6.8 µM;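 active = mean activation of the triplicate above a set limit carried over from the primary screen, none filed active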
* = called active by the depositor; · = not tested or not shown.

SMILES	DAX1 inh-1	DAX1 inh-2	hcDAF12 agonist	ssDAF12 agonist	hgDAF12 agonist	DAX1 inh confirm	SF1 AF2mut Luc	hgDAF12 ag	LXR ag 2	others
O=C(N/N=C/c1ccccc1[N+](=O)[O-])c1ccncc1	1	0	1	0	1	·	·	·	·
Cn1c(N=NC(=O)c2ccccc2)c(O)c2ccccc21	-2	5.8*	13*	2.1*	21*	15*	5.7*	16*	1	LXRb hcDAF ctr=1;hcDAF12 conf=5.9*
COc1ccc(CCNC(=O)c2ccc3c(c2)ncn3C2CCCCC2)cc1	·	-1	-3	-1	-1	·	·	·	·
Cc1cc2nc(N3C(=O)CNC3=S)sc2cc1C	0	6.7*	2	1.0*	17*	14*	7.0*	13*	1
Cc1cccc(-n2ncc3c(N4CCCC4)ncnc32)c1	-1	7.4*	5	1	18*	16*	6.9*	16*	1
CCOC(=O)c1c(C)[nH]c(N=Nc2ccc(C)cc2)c1C	4	4.9*	3	0	15*	12*	6.0*	18*	1
Cc1cc(N2CCN(C(=O)OC(C)(C)C)C[C@H]2C)ccc1N1CC[C@@H](O)C1	·	-3	0	-1	-4	·	·	·	·
O=C(Nc1nc2ccccc2s1)c1ccc(F)cc1	2	4.7*	7.8*	1.8*	16*	8.0*	4.3*	20*	1	LXRb hcDAF ctr=2;hcDAF12 conf=8.8*
O=C(O)c1cc(N/N=C/c2ccc(OCc3ccccc3)cc2)ccc1Cl	0	0	0	-1	2	·	·	·	·
Cc1cc(C(=O)COC(=O)c2ccc(Cl)c(S(N)(=O)=O)c2)c(C)n1C1CC1	1	8.0*	2	0	14*	8.3*	5.4*	15*	0
COc1ccccc1CNc1cc(C)ccn1	2	0	0	-1	-2	·	·	·	·
CCN1CCN(CC(=O)Nc2cc(C)on2)CC1	0	0	1	-1	-5	·	·	·	·
